TROY signal inh – inhibitors of TROY-dependent NF-kB signaling. inhibition, % at 10 µM. Q293 LMP1-TROYcd NF-kB luciferase reporter, 4 h. AID 1347056. hit rate 0.98% among 360,000;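 active = compounds whose plate-normalised and pattern-corrected inhibition of the luciferase reporter signal at the single screening dose is 50% or more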
LGR2 inh – blocks bursicon-induced cAMP signaling via Drosophila LGR2; inhibition, % at 9.99 µM; HEK293 LGR2, CRE-luciferase, bursicon-stimulated, 4 h; AID 720647; hit rate 0.35% among 380,000;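 active = drop in luminescence signal, shown as inhibition above about 50% in the replicate tests, limit read from the data, passing the limit was not always enough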;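 note: agonist challenge used bursicon conditioned medium at about half maximal strength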
EWS-Fli block – blocks EWS/Fli oncoprotein-driven transcription | A673 NR0B1-luciferase reporter, viability-normalised | inhibition, % at 12.6 µM | hit rate 0.67% among 350,000;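 active = mean inhibition of at least 50% after viability correction, with every replicate also passing that limit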;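 note: firefly luciferase signal divided by Alamar Blue viability fluorescence both relative to DMSO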
LMP1 NFkB inh – inhibitors of Epstein-Barr LMP1-induced NF-kappaB reporter; inhibition, % at 12.5 µM; AID 504558; hit rate 0.69% among 350,000; LMP1-induced NF-kappaB luciferase reporter cells, luminescence; in the data active = inhibition above about 41%;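 note: 0% = neutral control wells and 100% = reference inhibitor control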
TWEAK Fn14 block – inhibitors of TWEAK-Fn14 interaction signaling; TWEAK-stimulated Fn14 reporter cells, luciferase luminescence, 8 h; inhibition, % at 10 µM; hit rate 2% among 360,000; AID 1159606; in the data active = inhibition above about 50%
The depositor's hits bear a star. Rows were chosen to be rich in hits. Some 2.5% of all compounds tested hit in one or more screens of this group.

What do the screens show for `Oc1c(CN2CCCCC2)cc(Br)c2cccnc12`?
TROY signal inh: 9; LMP1 NFkB inh: 72*; TWEAK Fn14 block: 14

Results for Cc1nn(C(C)(C)C)c(C)c1/C=N/OC(=O)Nc1ccc(Cl)cc1 ?
TROY signal inh: 82*; LGR2 inh: 99*; EWS-Fli block: 87*; LMP1 NFkB inh: 74*; TWEAK Fn14 block: 103*

Results for O=C(Nc1ccc(N2CCOCC2)cc1)Nc1ccc2nc(-c3ccco3)c(-c3ccco3)nc2c1 ?
TROY signal inh: 4; LMP1 NFkB inh: -70; TWEAK Fn14 block: 17

How did Cc1c(C(=O)NC(=S)Nc2ccccc2N2CCCC2)cccc1[N+](=O)[O-] do in these assays?
TROY signal inh: 8; LGR2 inh: -3; EWS-Fli block: 77*; LMP1 NFkB inh: 4; TWEAK Fn14 block: 14

What do the screens show for `CCC(=O)N[C@H]1CC[C@H](CC(=O)NCc2ccccc2OC)O[C@H]1CO`?
LGR2 inh: 0; EWS-Fli block: -3

How did O=C(N=Nc1c(O)[nH]c2ccccc12)c1cccc(S(=O)(=O)N2CCCCC2)c1 do in these assays?
TROY signal inh: 15; LGR2 inh: 5; EWS-Fli block: 14; LMP1 NFkB inh: 0; TWEAK Fn14 block: -5

How did C=CCNc1ncnc2ccccc12 do in these assays?
TROY signal inh: 50*; LMP1 NFkB inh: 4; TWEAK Fn14 block: 41

What do the screens show for `O=C1C(=Cc2ccc(Cl)cc2)CCc2ccccc21`?
TROY signal inh: 54*; LGR2 inh: -1; EWS-Fli block: -13; TWEAK Fn14 block: 70*

Results for CSc1ncccc1C(=O)OCC(=O)c1cc(C)n(CC2CCCO2)c1C (stereo not given) ?
TROY signal inh: 62*; LGR2 inh: 5; EWS-Fli block: -82; LMP1 NFkB inh: -13; TWEAK Fn14 block: 76*

Results for CO[C@@H]1CN(C)C(=O)c2cc(NS(C)(=O)=O)ccc2OC[C@@H](C)N(C(=O)CC2CC2)C[C@@H]1C ?
LGR2 inh: -16; EWS-Fli block: -1

How did C#Cc1ccc([C@@H]2C=C(C(=O)N3CCCCCCC3)O[C@H](OCC)[C@H]2CCCO)cc1 do in these assays?
EWS-Fli block: 3

Results for Fc1cccc2sc(Nc3nc4c(F)cccc4s3)nc12 ?
TROY signal inh: -7; LGR2 inh: -46; LMP1 NFkB inh: -25; TWEAK Fn14 block: -29

Results for CC(=O)c1c(C)[nH]c(C(=O)OCC(=O)Nc2ccc(Cl)c(S(=O)(=O)N(C)C)c2)c1C ?
TROY signal inh: 22; LGR2 inh: 15; EWS-Fli block: 16; LMP1 NFkB inh: 10; TWEAK Fn14 block: 54*

What do the screens show for `COC(=O)c1cccc(Nc2nc(-c3cccnc3)nc3ccccc23)c1`?
TROY signal inh: -3; LGR2 inh: 33; EWS-Fli block: 6; LMP1 NFkB inh: 3; TWEAK Fn14 block: 44

What do the screens show for `C[C@H]1CN([C@@H](C)CO)C(=O)c2cccc(NC(=O)Nc3ccc(C(F)(F)F)cc3)c2O[C@@H]1CN(C)C(=O)Nc1ccc2c(c1)OCO2`?
LGR2 inh: 10; EWS-Fli block: -1

Results for C[C@H]1CCCCO[C@@H](CN(C)C(=O)c2ccccc2)[C@@H](C)CN([C@@H](C)CO)C(=O)c2cc(NC(=O)CCC(F)(F)F)ccc2O1 ?
LGR2 inh: 3; EWS-Fli block: -5

What do the screens show for `O=C(O)CCCCCCCCCCP(=O)(c1ccccc1)c1ccccc1`?
TROY signal inh: 4; LGR2 inh: 10; EWS-Fli block: 9; LMP1 NFkB inh: -8; TWEAK Fn14 block: -94

Results for CCn1nccc1C(=O)Nc1ccc(Cl)cc1Cl ?
TROY signal inh: 4; LGR2 inh: -19; LMP1 NFkB inh: -20; TWEAK Fn14 block: 55*

Results for CCN1C(=O)c2cccc3c(S(=O)(=O)N(C(=O)c4cccnc4)c4ccc(OC)cc4)ccc1c23 ?
TROY signal inh: 33; LGR2 inh: 27; LMP1 NFkB inh: 0; TWEAK Fn14 block: 62*

Results for O=C(Nc1ccc2c(c1)OCO2)c1cc(C2CCCCN2S(=O)(=O)Cc2ccccc2)on1 (stereo not given) ?
TROY signal inh: 64*; LGR2 inh: -76; EWS-Fli block: -72; TWEAK Fn14 block: 9

What do the screens show for `C#CCOCCOCCOCCNc1nc(N2CCN(C(=O)CCCCCCCCCCNC(=O)[C@H](CCCCN)n3cc(C[C@@H](C)CC)nn3)CC2)nc(N2CCN(C(=O)CCCCCCCCCCNC(=O)[C@H](CCCN=C(N)N)n3cc(C[C@@H](C)CC)nn3)CC2)n1`?
TROY signal inh: 41; LMP1 NFkB inh: 6; TWEAK Fn14 block: 60*

How did C[C@@H]1CN([C@@H](C)CO)C(=O)c2cc(NC(=O)c3ccccc3)ccc2O[C@@H](C)CCCCO[C@@H]1CN(C)Cc1ccncc1 do in these assays?
LGR2 inh: -19; EWS-Fli block: -67

What do the screens show for `O=C(CCN1C(=O)NC2(CCCC2)C1=O)Nc1ccc(-c2nc3ccccc3s2)cc1`?
TROY signal inh: 43; LGR2 inh: 3; EWS-Fli block: 27; LMP1 NFkB inh: -2; TWEAK Fn14 block: 60*

What do the screens show for `Clc1cccc(Cc2c(-c3ccco3)nc3ccc(Br)cn23)c1`?
TROY signal inh: 6; EWS-Fli block: 19; TWEAK Fn14 block: 46

How did COc1ccc(CN(C)C[C@@H]2OCCCC[C@H](C)Oc3ccc(NC(=O)Nc4ccc(C(F)(F)F)cc4)cc3C(=O)N([C@@H](C)CO)C[C@H]2C)cc1 do in these assays?
EWS-Fli block: 72*

What do the screens show for `COc1ccc(CN(C(=O)CSc2nnc(-c3ccc(F)cc3)o2)c2ccc(F)cc2)cc1`?
TROY signal inh: 1; LGR2 inh: 12; EWS-Fli block: 6; LMP1 NFkB inh: 2; TWEAK Fn14 block: 10

What do the screens show for `O=C(Nc1ccc(Cl)c(Cl)c1)N[C@@H]1CC[C@H](CCNC(=O)c2ccc(F)cc2)O[C@@H]1CO`?
LGR2 inh: 3; EWS-Fli block: -1

What do the screens show for `COc1ccc(S(=O)(=O)N2CCN(CC(=O)Nc3cccc(OC)c3)CC2)cc1`?
TROY signal inh: 7; LGR2 inh: -10; LMP1 NFkB inh: 56*; TWEAK Fn14 block: -13

How did COCCCN=Cc1c(C)[nH]n(-c2ccc(Br)c(C)c2)c1=O do in these assays?
TROY signal inh: 71*; LGR2 inh: 16; LMP1 NFkB inh: -2; TWEAK Fn14 block: 65*

Results for COc1ccc(-c2nc3ccccc3c(C(=O)Nc3ccc(S(=O)(=O)Nc4cc(C)on4)cc3)c2C)cc1 ?
TROY signal inh: 19; LMP1 NFkB inh: 50*; TWEAK Fn14 block: 51*

Results for c1ccc(-c2cc3nc(NCC4CC4)nc(NCC4CCCCC4)c3s2)cc1 ?
TROY signal inh: 15; LGR2 inh: -35; EWS-Fli block: 8; TWEAK Fn14 block: 56*

What do the screens show for `O=C(CCCOc1ccccc1)N1CCN(c2ccccn2)CC1`?
TROY signal inh: 30; LMP1 NFkB inh: -12; TWEAK Fn14 block: 70*

How did CC(C)NC(=O)N(C)C[C@@H]1Oc2c(NC(=O)Nc3ccc4c(c3)OCO4)cccc2C(=O)N([C@H](C)CO)C[C@@H]1C do in these assays?
LGR2 inh: -9; EWS-Fli block: -15

What do the screens show for `CC(C)NC(=O)Nc1cccc2c1O[C@@H](CN(C)Cc1ccncc1)[C@@H](C)CN([C@H](C)CO)C2=O`?
LGR2 inh: 9; EWS-Fli block: -2

What do the screens show for `O=P(CCCCCCCCCP(=O)(c1ccccc1)c1ccccc1)(c1ccccc1)c1ccccc1`?
TROY signal inh: 55*; LMP1 NFkB inh: -3; TWEAK Fn14 block: 48

Source: PubChem BioAssay (several laboratories)
